Among the data in PubChem BioAssay (NCI) are growth values, retold here.

Common to all, as to assay: NCI-60 one-dose screen, 48 h (100 = growth as untreated, 0 = no growth, -100 = all killed)
One test has as its system HCT-15 colon. Particulars: 10 µM unless noted.
A further test deals with HT29 colon. Particulars: 10 µM unless noted.
The next test relates to SNB-75 CNS. The following applies: 10 µM unless noted.
For the next test, the system named is SNB-19 CNS. The following applies: 10 µM unless noted.
The test system of another test is U251 CNS. The following applies: 10 µM unless noted.
For a further test, the system named is PC-3 prostate. The following applies: 10 µM unless noted.
A further test has as its system SK-MEL-5 melanoma. The following applies: 10 µM unless noted.
In another test the test system is UACC-62 melanoma. The following applies: 10 µM unless noted.
The next test concerns LOX IMVI melanoma. The following applies: 10 µM unless noted.
The test system of another test is SK-MEL-28 melanoma. The following applies: 10 µM unless noted.
The subject of a further test is SK-MEL-2 melanoma. The following applies: 10 µM unless noted.
The subject of a further test is SN12C renal. The following applies: 10 µM unless noted.
For another test, the system named is UO-31 renal. The following applies: 10 µM unless noted.
Another test has as its system TK-10 renal. Particulars: 10 µM unless noted.
For a further test, the system named is CAKI-1 renal. Particulars: 10 µM unless noted.
Another test deals with A498 renal. The following applies: 10 µM.
Another test concerns HL-60(TB) leukemia. Particulars: 10 µM unless noted.
Another test concerns CCRF-CEM leukemia. Particulars: 10 µM unless noted.
The test system of the next test is EKVX NSCLC. The following applies: 10 µM unless noted.
Another test concerns ACHN renal. Particulars: 10 µM unless noted.

Structures are written as SMILES. About 83,000 compounds went through this panel and 20% of them were active in at least one assay; those are over-represented in the sample as a whole.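 Single-concentration screen, 48 h exposure, 96-well plates. Endpoint: percent growth. Below 10 = active.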 Unmarked numbers belong to inactive results. Activity calls are given as the source filed them.

As for `N/C(=N/N=C/c1ccncc1)N[N+](=O)[O-]`, the growth was 97.3% in the test with HCT-15 colon; 101% in the test with HT29 colon; 96% with SNB-75 CNS; 104% with SNB-19 CNS; 97.4% with U251 CNS; 97.9% in the test on PC-3 prostate. Besides, the growth in the test with SK-MEL-5 melanoma was 103%; in the test on UACC-62 melanoma, 97.3%; in the test on LOX IMVI melanoma, 95.5%; in the test with SK-MEL-28 melanoma, 110%; in the test on SK-MEL-2 melanoma it was 104%; with SN12C renal, 95.8%. Besides, the growth in the test on UO-31 renal is 93.8%; in the test with TK-10 renal, 94.1%; with CAKI-1 renal, 99.2%; with A498 renal it was 86.3%; with HL-60(TB) leukemia, 109%; in the test on CCRF-CEM leukemia, 101%.

With `COc1cc(C=C2c3ccccc3C(=O)c3ccccc32)ccc1OCCCCOc1cc2c(cc1OC)C(=O)N1CCCC1C=N2` (stereo not drawn), the growth in the test with HCT-15 colon was -75.6% (active); with HT29 colon, -64.6% (active); in the test on SNB-75 CNS, -90.9% (active); with SNB-19 CNS, -89.2% (active); in the test on U251 CNS it was -100% (active); with PC-3 prostate, -45.9% (active). The growth is -92.4% (active) with SK-MEL-5 melanoma; -90.1% (active) with UACC-62 melanoma; -100% (active) in the test with LOX IMVI melanoma; -82.8% (active) in the test on SK-MEL-28 melanoma; -49.8% (active) in the test with EKVX NSCLC; -68.6% (active) in the test with SN12C renal. Moreover, the growth in the test on UO-31 renal is -96% (active); in the test with TK-10 renal it was -70.2% (active); with ACHN renal, -62.8% (active); in the test on CAKI-1 renal, -75.5% (active); in the test on A498 renal, -78.6% (active); in the test with HL-60(TB) leukemia, -21.3% (active). Further, in the test on CCRF-CEM leukemia, the growth is -24% (active).

With `O=C1CCC2(O)[C@@H]3Cc4ccc(O)c5c4[C@]2(CCN3Cc2ccoc2)C1O5` (stereo partly drawn), the growth in the test with HCT-15 colon is 100%; with HT29 colon, 102%; with SNB-75 CNS, 85.1%; in the test with SNB-19 CNS it was 101%; with U251 CNS, 101%; in the test on PC-3 prostate, 44.2%. For the same compound, the growth with SK-MEL-5 melanoma was 100%; in the test with UACC-62 melanoma, 109%; with LOX IMVI melanoma, 92.2%; in the test on SK-MEL-28 melanoma it was 115%; with SK-MEL-2 melanoma, 106%; in the test on SN12C renal, 97.9%. In addition, the growth with UO-31 renal is 78.8%; with TK-10 renal it was 102%; in the test on ACHN renal, 98%; in the test with CAKI-1 renal it was 99.3%; in the test on A498 renal it was 108%; with HL-60(TB) leukemia, 95%. The growth in the test on CCRF-CEM leukemia was 98.5%.

Take `N/C(=N\N=C\c1ccc(-c2ccccc2)cc1)N[N+](=O)[O-]`: the growth with HCT-15 colon is 31.6%; in the test with HT29 colon it was 14%; in the test on SNB-75 CNS it was -1.49% (active); with SNB-19 CNS it was 55.3%; in the test with U251 CNS it was 31.1%; with PC-3 prostate it was 29.8%. Moreover, the growth in the test with SK-MEL-5 melanoma is 19.8%; in the test with UACC-62 melanoma, 49.4%; in the test with LOX IMVI melanoma it was 41.9%; in the test on SK-MEL-28 melanoma, 54%; in the test with SK-MEL-2 melanoma, 47.1%; with SN12C renal it was 53.3%. Further, the growth in the test on UO-31 renal is 45.2%; with ACHN renal it was 52.5%; in the test on CAKI-1 renal, 27.5%; in the test with A498 renal it was 5.42% (active); in the test on HL-60(TB) leukemia, -16.2% (active); with CCRF-CEM leukemia it was 11.9%.

`CO[C@H](C(=O)O)[C@@H]1Cc2cc3cc(OC4CC(OC5CC(O)C(O)C(C)O5)C(O)C(C)O4)c(C)c(O)c3c(O)c2C(=O)[C@H]1OC1CC(OC2CC(OC3CC(C)(O)C(O)C(C)O3)C(O)C(C)O2)C(O)C(C)O1` (stereo partly drawn): the growth in the test with HCT-15 colon is 38.7%; in the test with HT29 colon it was 7.12% (active); with SNB-75 CNS, -55.1% (active); in the test with SNB-19 CNS it was 10.8%; in the test with U251 CNS, 10.1%; in the test on PC-3 prostate, 19.7%. The growth is -17.2% (active) with SK-MEL-5 melanoma; -68.1% (active) in the test on UACC-62 melanoma; -6.05% (active) in the test on LOX IMVI melanoma; -5.84% (active) in the test on SK-MEL-28 melanoma; 31.3% in the test on EKVX NSCLC; 15.3% with SN12C renal. Further, the growth with UO-31 renal is 8.85% (active); with TK-10 renal, 24.2%; in the test with ACHN renal, 2.89% (active); in the test on CAKI-1 renal it was 25.7%; in the test with A498 renal, -55.7% (active); in the test on HL-60(TB) leukemia, 41.3%. Moreover, the growth with CCRF-CEM leukemia is 23.8%.

Regarding `COc1cc(/C=C/[N+](=O)[O-])cc(OC)c1`, the growth was -44.5% (active) in the test with HCT-15 colon; -25.6% (active) with HT29 colon; 25.1% in the test with SNB-75 CNS; 24.6% in the test with SNB-19 CNS; -50.9% (active) with U251 CNS; -25.4% (active) in the test on PC-3 prostate. Further, the growth in the test with SK-MEL-5 melanoma was 8.23% (active); in the test on UACC-62 melanoma, 2.61% (active); with LOX IMVI melanoma, -93.9% (active); with SK-MEL-28 melanoma, -16.9% (active); in the test on EKVX NSCLC it was 59.4%; with SN12C renal it was 44.7%. Further, the growth is -82.3% (active) with UO-31 renal; -13.9% (active) in the test on TK-10 renal; -48.9% (active) with ACHN renal; 44.2% with CAKI-1 renal; -4.1% (active) in the test on A498 renal; -20.3% (active) in the test with HL-60(TB) leukemia. Also, in the test on CCRF-CEM leukemia, the growth was -7.03% (active).

Regarding `COc1cc2c(cc1OCCCCCn1c(-c3ccco3)nc3ccccc31)N=C[C@@H]1CCCN1C2=O`, the growth in the test with HCT-15 colon is 7.84% (active); in the test with HT29 colon, 1.38% (active); in the test with SNB-75 CNS it was -64.2% (active); in the test on SNB-19 CNS, 23.3%; in the test with U251 CNS, 8.03% (active); with PC-3 prostate, 17.5%. Moreover, the growth was -17% (active) with SK-MEL-5 melanoma; -86.9% (active) in the test with UACC-62 melanoma; -31.6% (active) in the test on LOX IMVI melanoma; -43.9% (active) with SK-MEL-2 melanoma; 22.7% in the test on EKVX NSCLC; 15.8% in the test with SN12C renal. For the same compound, the growth with UO-31 renal was -23.9% (active); in the test with TK-10 renal it was -1.37% (active); in the test on ACHN renal, 10.2%; in the test with CAKI-1 renal, 12%; in the test with A498 renal, -39.6% (active); with HL-60(TB) leukemia, -27.4% (active). In addition, the growth in the test with CCRF-CEM leukemia is 29.8%.

On to `CC1=C(CN)C2=C(C)C3(CC3)[C@@](C)(O)C(=O)C2=C1`, for which the growth with HCT-15 colon was 96.4%; in the test with HT29 colon, 94.5%; in the test on SNB-75 CNS, 57.7%; with SNB-19 CNS it was 83.2%; with U251 CNS it was 84%; in the test on PC-3 prostate, 88.3%. Moreover, the growth is 98.8% with SK-MEL-5 melanoma; 97% in the test with UACC-62 melanoma; 91.6% in the test with LOX IMVI melanoma; 94.8% with SK-MEL-28 melanoma; 102% with EKVX NSCLC; 90.2% with SN12C renal. The growth in the test on TK-10 renal was 102%; in the test on ACHN renal, 97.3%; in the test with CAKI-1 renal, 94.7%; in the test with A498 renal, 68.6%; in the test on HL-60(TB) leukemia, 88.2%; in the test on CCRF-CEM leukemia it was 110%.

Take `C[C@@]1(CCCCCCCCCc2ccc(O)cc2)C[C@]2(C)OC(=O)C[C@@H]2OO1`: the growth in the test on HCT-15 colon was 83.7%; with HT29 colon, 102%; in the test on SNB-75 CNS, 95%; with SNB-19 CNS, 96.6%; in the test with U251 CNS it was 92.8%; with PC-3 prostate, 61.7%. Moreover, the growth with SK-MEL-5 melanoma is 105%; in the test with UACC-62 melanoma, 95.2%; in the test with LOX IMVI melanoma, -81.2% (active); with SK-MEL-2 melanoma it was 117%; in the test on EKVX NSCLC, 98.7%; in the test with SN12C renal, 98.5%. Besides, the growth with UO-31 renal is 16.7%; with TK-10 renal, 112%; in the test with ACHN renal, 65.5%; in the test on CAKI-1 renal, 65.1%; with A498 renal, 104%; in the test with HL-60(TB) leukemia, 81%. The growth with CCRF-CEM leukemia is 75.4%.

Turning to `Cc1cc(N(CCCl)CCCl)ccc1C=Nc1ccc(-c2csc(Cc3ccccc3)n2)cc1`, the growth with HCT-15 colon is 76.1%; in the test with HT29 colon, 88.3%; in the test on SNB-75 CNS, 50.3%; in the test with SNB-19 CNS, 81.1%; in the test with U251 CNS, 62.7%; in the test with PC-3 prostate, 53%. The growth is 84.1% with SK-MEL-5 melanoma; 48.6% with UACC-62 melanoma; 63.2% in the test with LOX IMVI melanoma; 90.5% in the test on SK-MEL-28 melanoma; 49% in the test with SN12C renal; 30.7% in the test with UO-31 renal. Besides, the growth is 50.8% in the test on ACHN renal; 25.4% with CAKI-1 renal; -45.8% (active) with A498 renal; 30.7% in the test with HL-60(TB) leukemia; 33.9% in the test with CCRF-CEM leukemia.

Turning to `O=Cc1cn(Cc2ccc(Cl)cc2)c2ccccc12`, the growth with HCT-15 colon is 89.7%; with HT29 colon, 106%; in the test on SNB-75 CNS, 86.7%; with SNB-19 CNS, 89.7%; with U251 CNS it was 75.5%; in the test on PC-3 prostate, 82.3%. Further, the growth in the test with SK-MEL-5 melanoma was 94.4%; with UACC-62 melanoma, -0.449% (active); in the test with LOX IMVI melanoma, 88.2%; with SK-MEL-28 melanoma it was 96.4%; in the test with EKVX NSCLC, 88.9%; in the test on SN12C renal it was 89.6%. Besides, the growth in the test with UO-31 renal was 61.4%; in the test on ACHN renal it was 91.6%; with CAKI-1 renal it was -20.8% (active); in the test with A498 renal, -89.8% (active); with HL-60(TB) leukemia, 97.7%; with CCRF-CEM leukemia it was 89.6%.
